# Measurements: ChEMBL document CHEMBL3988442, “University of Dundee, Small-Polar-MMV Screening Library” (2021)
# The whole screen tested about 53,000 compounds, of which about 900 (1.7%) showed an effect of 50% or more. The list comes from a sample in which strong results are over-represented; it also holds similar structures and randomly drawn compounds.
# System: Mycobacterium tuberculosis
# Test: Cornell - Phenotypic assay to identify agents that inhibit growth of Mycobacterium tuberculosis
# Format: functional
# Set-up: scale not given: direction of the effect not stated beside the values
# Details: 10 mM as filed; unlikely as a test dose
row,Structure (SMILES),Percent Effect [%]
1,Cc1ccc(-n2nnc(C(=O)NCC3CCCCC3)n2)cc1,32.3
2,O=C(c1ccncc1F)N1CCc2ncnc(-c3ccncc3)c2CC1,-7.007
3,NC(=O)C1(CCCc2ccccn2)CCCN(Cc2ncc[nH]2)C1 (centres undefined),-6.495
4,CN1C[C@@H](C(=O)NC2CC2)[C@@]2(COc3ccc(F)cc3C2=O)C1,-27.17
5,O=C(c1ccncn1)N1C[C@H]2CCC[C@@]2(COCC2CCOCC2)C1,2.154
6,Cc1cc2cccc(NC(=O)N3CCC(N4CCSCC4)CC3)c2o1,26.32
7,O=C(Nc1ccccn1)c1csc(NC2CCCC2)n1,105.8
8,COc1ccc(Br)c(NC(=O)NCc2ncnn2C)c1,-5.732
9,O=C(CC1CCCC1)N1CCC(c2cc3ncccc3c(O)n2)CC1,-42.1
10,CC(=O)OC1CN(c2nc3c(C(F)(F)F)cccc3s2)C1,5.311
11,CC1(C)CC(N2Cc3nc(N)ncc3C2=O)CC(C)(C)N1,5.443
12,Cc1cc(C)n(C2CCN(S(=O)(=O)N3CCOCC3)CC2)n1,-10.91
13,O=C(Nc1ccc(Br)cc1F)c1cc(CN2CCOCC2)on1,74.1
14,Cn1cc(-c2ccc(C3CCCCN3Cc3cccnc3)cn2)cn1 (centres undefined),36.92
15,CCS(=O)(=O)Nc1cnn(Cc2cccc(C)c2)c1,56.26
16,COC(=O)[C@@H]1Cc2c[nH]c3cccc(c23)[C@H](CC(C)C)N1,105.3
17,CCc1ccc(N2CCC(NS(=O)(=O)N(CC)CC)CC2)cc1,14.08
18,COc1ccc(CN(Cc2ccco2)Cc2[nH]cnc2C)c(OC)c1.O=C(O)CC(O)(CC(=O)O)C(=O)O,39.21
19,COc1ccc(NC(=O)C(c2ccc(OC)cc2)N2CCOCC2)cc1 (centres undefined),-0.3618
20,O=C(Nc1cncc(Br)c1O)c1ccon1,105.3
21,Cc1cc(=O)[nH]c(-n2nc(C3CC3)cc2N)n1,39.12
22,Cc1nn(C)cc1-c1cc(C(=O)NCC(C)(C)c2ccc(F)cc2)n[nH]1,61.27
23,COC(=O)c1ccc(N2CCC(c3ccccc3)CC2)nn1,26.44
24,CCN(C)S(=O)(=O)N(CC)Cc1ccc2c(c1)OCO2,26.78
25,c1ccn(Cc2nnc3n2CCCN(c2cnccn2)C3)c1,-17.01

row,Structure (SMILES),Percent Effect [%]
1,CNC(=O)CN1CCOCC12CCN(C(=O)c1ccc(C)cc1)CC2.O=C(O)C(F)(F)F,15.73
2,CCCS(=O)(=O)N1CCC2(CC1)CN(CC1CCOC1)c1ccccc12.O=C(O)C(F)(F)F (centres undefined),53.88
3,COc1nsc2nc(C3CCCN3C(C)=O)ccc12 (centres undefined),51.54
4,O[C@@H]1CN(Cc2cc(Cl)cc3cccnc23)C[C@@H]1O,5.63
5,CC(=O)N1CCCN(C(=O)NCCNc2cnccn2)CC1,8.364
6,CS(=O)(=O)N1CCOCC12CCN(Cc1ccc(F)cc1)CC2.O=C(O)C(F)(F)F,10.73
7,COc1cc(OC)cc(-c2noc(CN)n2)c1,-71.7
8,CCOc1ccccc1C1=CCN(C(=O)C2CCN(C)C(=O)C2)CC1 (centres undefined),-20.28
9,N#Cc1ccc(C(=O)O)nc1/C=C/c1cccc(Br)c1,10.67
10,COc1ccccc1C1CC(=O)Nc2c1c(=O)[nH]n2C1CCCC1 (centres undefined),42.49
11,CCNC(=O)c1ccoc1CN1c2ccccc2CC1C (centres undefined),70.88
12,CCn1c(C2CCN(C(=O)c3cc(C4CC4)on3)CC2)nn(C)c1=O,4.422
13,COCC1c2c(cnn2C)CCN1Cc1ccsc1 (centres undefined),24.96
14,Cc1cc(C)n(C2CCN(c3ncnc4sc5c(c34)CCNC5)C2)n1 (centres undefined),11.06
15,Cc1nc(N(C)C)cc(C2(C)CCNCC2)n1,3.518
16,CC(=O)N1CCO[C@@H]2CN(S(=O)(=O)c3ccc(C)cc3)CC[C@@H]2C1,-25.36
17,Cc1nn(C)c(C)c1CNC1CCOc2ccccc21 (centres undefined),106.6
18,CCCN(C(=O)c1cccnc1)c1nc2c(s1)CCc1c-2cnn1C,30.71
19,c1cc(-c2c[nH]nc2C2CCCCC2)nc(N2CCCCCC2)n1,77.63
20,CCc1nc(CN(C)C(=O)CSC)no1,7.399
21,CC(Cn1cccn1)NCc1nc(-c2ccc3c(c2)OCO3)no1 (centres undefined),3.313
22,O=C(c1ccccn1)N1CCC(Oc2ncccc2Cl)CC1,37.07
23,CCOCC(=O)Nc1cc(-c2cccc(F)c2F)n[nH]1,57.77
24,N#CC1COCCN1C(=O)c1cccc2cc[nH]c12 (centres undefined),15.8
25,CC(Cn1cccn1)NCc1csc(-c2ccccc2)n1 (centres undefined),63.3

row,Structure (SMILES),Percent Effect [%]
1,Clc1ccc(COCC2CCN(Cc3ccccn3)CC2)cc1.O=C(O)C(=O)O,33.78
2,Fc1ccc(C2(CNC3=NCCN3)CCCC2)cc1.I,20.05
3,COCC(C)NC(=O)CCCn1cnc2ccccc2c1=O (centres undefined),7.524
4,CC(C)CCN1N=C(C(=O)N2CCCCCC2)S(=O)(=O)c2ccccc21,8.314
5,CC(C)Nc1ncccc1C(=O)NCc1ncc[nH]1,21.23
6,O=C(C1CCC1)N1C[C@@H]2CCN(c3cccnc3)C[C@@H]2C1.O=C(O)C(F)(F)F,-17.68
7,Cn1cccc1C(O)CNC(=O)c1cccc(Cl)c1 (centres undefined),49.37
8,CCOc1cccc2c1OCC(C(=O)NS(=O)(=O)c1ccc(Br)s1)=C2,-17.73
9,CCc1ccc(-c2cn3c(C(=O)NCC(C)C(=O)NC)csc3n2)cc1 (centres undefined),9.06
10,CN(Cc1cccs1)C1CCC[C@@H]2CN(C(=O)c3cccn3C)C[C@H]12 (some centres undefined),28.44
11,Cc1ccc(-c2noc(CN3CC(n4cc(C)cn4)C3)n2)cc1,41.03
12,CCNC(=O)C1CCN(c2nccc(C3CCCC3)n2)C1 (centres undefined),13
13,OCC(CO)N1CCCC(Cc2ccnc(Nc3ccccn3)c2)C1 (centres undefined),10.34
14,Nc1ccnc(-c2cc(NC3CCNCC3)nc3[nH]ccc23)c1,11.63
15,O=C(NCCC1COc2ccccc2O1)c1ccc(-c2cn[nH]c2)nc1 (centres undefined),4.189
16,Cc1ncc(-c2ccccn2)c(CCNC(=O)C2CCCC2)n1,-18.28
17,Cn1nc(CN2CCCC2)c2c1CN(c1cnccn1)CC2.O=C(O)C(F)(F)F.O=C(O)C(F)(F)F,-1.06
18,C=Cn1ncc(CN2C[C@@H]3CCCN3C[C@@H]2CCSC)c1C,-11.11
19,CCc1ccc(-c2ncc3c(n2)N(C)CCN(CCN(C)C)C3=O)cc1,13.52
20,CCn1cc2c(n1)C(COC)CN(Cc1ccoc1)C2 (centres undefined),-14.11
21,Cc1cccc(C(=O)NCCNS(=O)(=O)c2cccs2)c1C,27.49
22,O=C(NCCc1ccccn1)c1[nH]nc2c1CCCC2,20.26
23,Cc1cccc(NC(=O)N2CCC3(CCC(C(=O)N(C)C)O3)CC2)c1 (centres undefined),-3.897
24,Cc1nc(N2CCCC2)nc2c1CCN(Cc1ccsc1)CC2.O=C(O)C(F)(F)F,72.79
25,CC(=O)Nc1nc(C(=O)NCc2ccc(N3CCCCC3)cc2)cs1,-6.079

row,Structure (SMILES),Percent Effect [%]
1,COc1ncccc1CNCc1c(C(C)C)nn(C)c1OC,20.17
2,CCCC(O)CN1CC(C)(C)CN(C(=O)c2ccccc2)CC1=O (centres undefined),6.323
3,Cc1cccc(CN(Cc2ccccn2)Cc2ncc(C(C)(C)C)o2)c1,69.04
4,COc1ccc(Oc2ccc(C(F)(F)F)cn2)cc1CN1CCCC1,50.99
5,Cn1cnnc1SCc1cc2c(cc1Cl)OCO2,23.01
6,O=S(=O)(NC1CCCCC12OCCO2)c1cc(Cl)cc(Cl)c1 (centres undefined),16.3
7,CCN1C(=O)CC[C@@H]2N(C(=O)CCn3nccc3C)CCCC[C@@]21C,10.33
8,Cc1ccc(CN2CCC3(CC2)C(=O)Nc2ccccc23)s1.O=C(O)C(F)(F)F,18.05
9,COc1cccc(CCC(=O)Nc2ccn(C)n2)c1OC,-2.109
10,CN1CC(=O)c2sc(NCCc3ccccc3)nc2C1,-47.63
11,CCN(CC)CCNS(=O)(=O)c1cccc(CSC)c1,5.575
12,C[C@@H]1CN(c2nc3c(cc2C(N)=O)CCC3)CC[C@@]1(O)C1CCC1,6.158
13,CCN1CC(CN(C)c2cc(C)nc(N)n2)Oc2ccccc21 (centres undefined),100.1
14,O=C1CCC(=O)N1c1nn(Cc2ccc(F)cc2)cc1Cl,-47.77
15,CC(C)N(C)S(=O)(=O)N(Cc1cccs1)Cc1cccs1,53.57
16,CCC(=O)N1CCCCC1c1nc(O)c2c(n1)CN(S(=O)(=O)CC)CC2 (centres undefined),9.253
17,Cc1cc(C)nc(N2CCC(c3noc(C)n3)CC2)n1,-1.548
18,O=C(Nc1cnc(Oc2ccccc2)nc1)C1CC1,23.36
19,COc1nccnc1-c1cc(NC2CCNCC2)nc2[nH]ccc12,48.16
20,CC(NC(=O)N1CCN(c2ncccn2)CC1)c1ccc(C#N)cc1 (centres undefined),-12.2
21,CC1CCC(NS(=O)(=O)CC(=O)NCC2CCC2)CC1 (centres undefined),57.41
22,Cc1cccc(COc2ccc(C(C)NC(=O)CNC(N)=O)cc2)c1 (centres undefined),14.07
23,Cc1cnc(-c2nc(NC3CC3)ncc2-c2cc(C)no2)cn1,-18.55
24,CCSc1nnc(N(CCC#N)CCC#N)s1,19.26
